This is a sample that favours compounds with a hit; in the whole collection about 19% have one here.
DT40 TDP1 no CPT: qHTS for Inhibitors of human tyrosyl-DNA phosphodiesterase 1 (TDP1): qHTS in cells in absence of CPT; DT40 Tdp1-/- hTDP1 cells, no CPT, ATP luminescence, 48 h; Potency, µM (doses to about 46.2 µM), for inactives: top-dose activity change, negative = growth inhibition, most hits filed as inhibitors; actives 15% (n = 420,000); AID 686978, 2013; further: nearly all actives have a fitted effect of over 55% in size
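No-CPT arm: Tdp1-/-;hTDP1 DT40 cells (400/well) plus compounds, incubated ≥48 hr at 37 °C. Readout CellTiter-Glo luminescence.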
HT1080NT lethal: qHTS for induction of synthetic lethality in tumor cells producing 2HG: qHTS for the HT-1080-NT fibrosarcoma cell line; Potency, µM (highest dose often 46.1 µM), inactives show at the top dose activity, negative = less viability, most hits filed as cytotoxic; HT-1080-NT fibrosarcoma viability, CellTiter-Glo ATP luminescence, 48 h; actives 1.6% (n = 360,000); AID 686970, 2013;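 further: NT is the 2HG producing partner of a matched IDH1 knockdown line; 0% = DMSO-treated cells and -100% = media-only wells without cells; nearly all actives have a fitted effect of over 55% in size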
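Viability of the 2HG-overproducing fibrosarcoma line after 48 hours of compound exposure at 37 degrees C was determined by luminescence with CellTiter-Glo, and concentration-effect curves were then fitted and categorized.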
HT1080 IDH1KD tx: qHTS for induction of synthetic lethality in tumor cells producing 2HG: qHTS for the HT-1080-IDH1KD cell line | actives 2% (n = 360,000) | HT-1080 IDH1 knockdown viability, ATP luminescence, 48 h | Potency, µM (titrated, usually from 46.1 µM), for the others: at the highest dose activity, negative = toxicity, most hits filed as cytotoxic;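 further: 0% = DMSO wells and -100% = cell-free medium wells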
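Luminescent ATP read-out (CellTiter-Glo, 10 min at room temperature) after 48 h compound exposure at 37 °C gave viability of IDH1-knockdown HT-1080 cells. Activity was normalised to DMSO and cell-free wells, then fitted as concentration-response curves.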
KB-3-1 tox: qHTS assay for MDR1-selective chemotherapeutics: Primary screen using the parental adenocarcinoma cell KB-3-1; Potency, µM (highest dose often 46.1 µM), most hits filed as cytotoxic; KB-3-1 viability, CellTiter-Glo ATP luminescence, 72 h; actives 1.4% (n = 400,000); further: nearly all actives have a fitted effect of over 60% in size
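Using CellTiter-Glo luminescence, growth of non-resistant KB-3-1 adenocarcinoma cells is assessed 72 h after pin-tool compound addition at 37 °C. Normalized responses across the concentration series yield fitted curves.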
KB-V1 MDR tox: qHTS assay for MDR1-selective chemotherapeutics: Primary screen using the drug-selected MDR subline cells KB-V1; AID 1347076, 2019; KB-V1 MDR cells viability, CellTiter-Glo, 72 h; Potency, µM (doses to about 46.1 µM), actives largely listed as cytotoxic; actives 3.4% (n = 400,000); further: nearly all actives have a fitted effect of over 60% in size
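KB-V1, DMEM (no phenol red) + 10% FBS; cpd pin-transferred, titration series; 72 h, 37 degrees C; CellTiter-Glo, luminescence. Data normalized, curve-fit.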
TDP1 cell CPT: qHTS for Inhibitors of human tyrosyl-DNA phosphodiesterase 1 (TDP1): qHTS in cells in presence of CPT. chicken DT40 Tdp1-/-;hTDP1 cells + 20 nM CPT, ATP luminescence, 48 h. Potency, µM (series often up to 46.2 µM), without a hit: at the highest dose activity change, negative = growth inhibition, hits mostly inhibitors. actives 12% (n = 420,000). AID 686979, 2013; further: nearly all actives have a fitted effect of over 55% in size
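Cell growth measured by CellTiter-Glo luminescence after a minimum 48 h, 37 C compound exposure with 20 nM CPT in Tdp1-knockout DT40 cells stably expressing hTDP1, seeded 400/well; qHTS titration format.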
* marks the source's active call; other numbers are inactive results; i = inactive; ? = inconclusive; · = no result given; [ ] = dose if it differs, or a comment. The call rests on the fitted dose curve; in most records, active means well fitted curve in the direction sought with a large enough effect; inconclusive means small, poorly fitted or top-dose-only effect, or another doubt; inactive means no such curve, though single readings can be large; an effect the other way counts as inactive or inconclusive. Unless noted, on the % scale 0 is the no-effect control and ±100 the full control effect; potency means the concentration at half of the fitted maximal effect.

SMILES | DT40 TDP1 no CPT | HT1080NT lethal | HT1080 IDH1KD tx | KB-3-1 tox | KB-V1 MDR tox | TDP1 cell CPT
CCN1C(=O)c2ccccc2Sc2ccc(NC(=O)Nc3ccc(C(C)=O)cc3)cc21 | 21µM* | · | · | · | · | ?
Cc1cc(C)cc(Cn2c3ccc(NC(=S)NCc4ccccc4F)cc3c(=O)n2C)c1 | ? | -25% | ? | i | i | ?
CCCCCCn1c(CN2CCCCC2CC)nc2c1c(=O)n(C)c(=O)n2C (stereo unspecified) | 13µM* | 6% | 0% | i | i | 23µM*
CCOc1ccc(C2=NC(c3ccncc3)=Nc3ccc(C)cc3N2)cc1OCC | 18µM* | · | · | i | i | ?
CCOC(=O)CN=C/C(C(=O)Nc1nccs1)=C(/C)O | -22% | 19% | 14% | i | i | -4%
Cn1c(/C=C/c2ccc(Cl)cc2Cl)c([N+](=O)[O-])c(=O)n(C)c1=O | 5.2µM* | -19% | -18% | 7.3µM* | ? | 8.2µM*
CCc1nnc2c3ccccc3nc(Nc3ccc(C(C)=O)cc3)n12 | 7.3µM* | · | · | i | i | ?
COc1ccc(Cl)cc1NC(=O)Cn1nc(C(F)(F)F)c2c1CCCC2 | ? | · | · | i | i | ?
COc1ccc(Cn2c(-c3ccc(C)cc3)c[n+]3ccccc23)cc1 | 0.92µM* | 4.1µM* | 1.2µM* | 3.3µM* | i | 1µM*
Cc1ccc(S(=O)(=O)Oc2ccccc2/C=N/N=C(N)N)cc1 | 18µM* | -9% | ? | i | i | ?
Cc1ccc2cccnc2c1NC(=S)NC(=O)c1ccccc1 | -19% | 11µM* | ? | i | 15µM* | ?
CCOC(=O)C1=CCC(c2ccccc2C)N(S(=O)(=O)c2ccc(C)cc2)C1 (stereo unspecified) | 15µM* | ? | ? | i | ? | 10µM*
O=C(NC1CCN(Cc2ccccc2)CC1)c1ccc2c(c1)OCCCO2 | -20% | -3% | -9% | i | i | -10%
O=S1(=O)N=C(Oc2cccc(C(F)(F)F)c2)c2ccccc21 | · | · | · | ? | i | ·
CCOc1ccccc1CNC(=O)C1CCN(S(=O)(=O)c2c(C)noc2/C=C/c2ccc(C)cc2)CC1 | -28% | · | · | · | · | ?
CCOC(=O)Oc1ccc2oc(C)c(C(=O)OCCOC)c2c1 | -7% | -5% | -1% | i | ? | -9%
O=C(CCS(=O)(=O)c1ccccc1)N(Cc1cccnc1)c1nc2ccc(Cl)cc2s1 | 13µM* | · | · | · | · | 5.8µM*
CN(C)c1ccc(C(CNC(=O)c2ccccc2Cl)N2CCc3ccccc32)cc1 (stereo unspecified) | ? | · | · | i | i | ?
Cc1ccc(CCNC(=O)CCCn2nc(C)c3c(C)n(-c4ccc(C)cc4)nc3c2=O)cc1 | ? | -2% | -3% | i | i | 15µM*
COCCn1c(=S)[nH]c2cc(C(=O)NC3CCCCC3C)ccc2c1=O (stereo unspecified) | ? | 17% | 12% | i | ? | ?
COc1ccc(C(=O)NCCS(=O)(=O)NCc2ccc3c(c2)OCO3)cc1 | -6% | 3% | 8% | i | i | 2%
C/C(=N\NC(=S)NC(C)C)c1ccc(-n2ccnc2)cc1 | 4.1µM* | 15% | 6%[9.24 µM] | i | ? | 3.3µM*
C[C@@H]1CN([C@@H](C)CO)C(=O)c2cc(NC(=O)C3CCCCC3)ccc2O[C@@H](C)CCCCO[C@@H]1CN(C)C(=O)CCCN(C)C | -9% | 5% | -10% | i | i | 4%
CN1CCc2c(sc(NC(=O)C3COc4ccccc4O3)c2C(N)=O)C1 (stereo unspecified) | ? | -8% | -18% | i | i | ?
CC1=NN(c2ccc(Cl)cc2)C(=O)C1C(c1ccccc1O)c1c(C)[nH]n(-c2ccc(Cl)cc2)c1=O (stereo unspecified) | ? | 23µM* | ? | i | ? | ?
SMILES | DT40 TDP1 no CPT | HT1080NT lethal | HT1080 IDH1KD tx | KB-3-1 tox | KB-V1 MDR tox | TDP1 cell CPT
C[C@@H]1NS(=O)(=O)[C@H]2C[C@@H]3C=C[C@]2(O3)[C@H]1OC(=O)c1ccc(C(C)(C)C)cc1 | 16µM* | -1% | -3% | i | i | 23µM*
COC(=O)c1cc(C#N)c(N(C)Cc2ccccc2)nc1C | -19% | -6% | 1% | i | i | -11%
CC(=O)Nc1ccc(S(=O)(=O)NCCc2ccc3c(c2)OCCO3)cc1 | 1% | 8% | 12% | i | i | -11%
Cc1ccc(NC(=O)COc2ncnc3ccccc23)cc1S(=O)(=O)N1CCOCC1 | ? | 2% | 10% | i | i | -31%
CSc1ccc(Cn2c(C)c(C(=O)NCCC#N)sc2=O)cc1 | -26% | -5% | ? | ? | 15µM* | -11%
O=C(O)CCn1ccc2cc(S(=O)(=O)N3CCCCC3)ccc21 | -24% | · | · | i | i | -4%
O=C(c1cc(=O)[nH]c2ccccc12)N(Cc1nnc(-c2ccccc2Cl)o1)C1CC1 | ? | 6% | 10% | i | i | 13µM*
O=C(Nc1ccc(C(=O)N2CCCC2)cc1)c1ccccc1 | ? | -28% | -29% | ? | ? | ?
Clc1ccccc1COc1ccc(/C=N/n2cnnc2)cc1 | ? | 3% | 2% | i | ? | ?
Cc1ccc(N(CC(=O)NCCc2ccccc2)S(=O)(=O)N(C)C)cc1 | ? | · | · | i | i | -20%
O=C(OCc1cn([C@@H]2CN(C(=O)C3CCCCC3)[C@@H](c3ccccc3)C[C@H]2O)nn1)c1ccccc1 | ? | 5% | 14% | i | i | 0%
COc1ccccc1-c1csc(C(O)c2ccc(F)cc2)n1 (stereo unspecified) | ? | 19% | 1% | i | i | ?
COC(=O)CCCn1cc(CN2CC(N3CCN(C)CC3)CS2(=O)=O)nn1 (stereo unspecified) | -9% | 20% | 13% | i | i | -1%
CN1CCN(C(=O)/C=C/c2cn(-c3ccccc3)nc2-c2ccc3c(c2)OCCO3)CC1 | -21% | 23µM* | 23µM* | i | i | -2%
